eIF4H inh = inhibitors of RNA binding by human eIF4H; eIF4H fluorescence polarization binding assay; inhibition, % at 35 µM; hit rate 0.94% among 290,000; AID 2012;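 also: calls also rest on retests at 20 µM and on dose response follow-up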
PERK inhibitor = inhibitors of human PERK kinase | Q9NZJ5 | CHO PERK-DD fusion, SEAP luminescence translation reporter | inhibition, % at 5.6 µM | hit rate 0.17% among 220,000 | AID 1416;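 active = inhibition above the mean inhibition of all tested compounds plus 3 SD, set separately per screening campaign, cut at about 2.9% in these data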;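 also: PERK kinase domain activated by AP20187 dimerizer at 100 nM; 0% = DMSO with dimerizer and 100% = rapamycin at 8.4 µM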
PABP1 MLLE inh = inhibitors of microRNA-mediated deadenylation, human PABP1 MLLE binding | P11940 | GST-MLLE / FITC-PAM2 fluorescence polarization | inhibition, % at 20 µM | hit rate 0.36% among 360,000; in the data active = inhibition above about 35%, passing the limit was not always enough;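 also: plate controls were DMSO wells with GST-MLLE for no effect and wells lacking GST-MLLE protein for full effect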
Target sequence (P11940 whole entry, looked up): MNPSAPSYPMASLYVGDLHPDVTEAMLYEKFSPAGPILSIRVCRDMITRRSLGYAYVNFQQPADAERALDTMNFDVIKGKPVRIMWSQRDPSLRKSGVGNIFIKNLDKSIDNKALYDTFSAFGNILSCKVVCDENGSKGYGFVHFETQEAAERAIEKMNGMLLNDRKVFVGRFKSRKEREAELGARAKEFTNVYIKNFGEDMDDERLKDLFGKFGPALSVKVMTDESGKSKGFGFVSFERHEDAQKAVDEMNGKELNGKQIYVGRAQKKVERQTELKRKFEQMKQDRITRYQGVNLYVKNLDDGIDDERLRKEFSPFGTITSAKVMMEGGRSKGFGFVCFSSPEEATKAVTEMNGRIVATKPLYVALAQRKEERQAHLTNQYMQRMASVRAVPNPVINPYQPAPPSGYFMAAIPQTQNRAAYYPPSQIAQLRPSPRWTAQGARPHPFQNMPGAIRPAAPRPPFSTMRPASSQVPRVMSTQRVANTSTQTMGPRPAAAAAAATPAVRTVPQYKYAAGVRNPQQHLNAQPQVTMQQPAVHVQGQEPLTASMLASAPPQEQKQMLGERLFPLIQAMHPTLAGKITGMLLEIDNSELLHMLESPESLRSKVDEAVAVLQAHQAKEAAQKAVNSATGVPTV
PfM18AAP inh = PfM18AAP enzyme inhibition | recombinant PfM18AAP, H-Glu-NHMec fluorogenic cleavage | inhibition, % at 7.35 µM | hit rate 1.2% among 290,000 | AID 1822;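 active = inhibition above the campaign mean inhibition over all tested compounds plus 3 SD, cut at about 28% in these data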;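 also: 0% = plate median of test compound wells and 100% = 2 mM ZnCl2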
PABP polyA inh = PABP-poly(A) binding inhibition; P11940; PABP-poly(A) RNA binding, fluorescence polarization; inhibition, % at 35 µM; hit rate 1% among 290,000; AID 2014;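 also: calls also rest on retests at 20 µM and on dose response follow-up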
eIF4E-4G inh = inhibitors of eIF4E and eIF4G interaction in translation initiation | hit rate 0.37% among 220,000 | P63073+Q04637 | inhibition, % at 21.7 µM | TR-FRET eIF4E-eIF4GI(517-606) binding, 2 h;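 active = inhibition above about 30%, limit read from the data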;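 also: 0% = full FRET control wells and 100% = background wells lacking eIF4GI fragment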
Starred values were filed as active, the others as inactive; i = inactive; ? = inconclusive; . = no result given; + = active, no number. Sampled rows, rich in hits. Any-hit rate of the full collection: about 2.4%. Unless noted, no rule for the calls is given here.

SMILES	eIF4H inh	PERK inhibitor	PABP1 MLLE inh	PfM18AAP inh	PABP polyA inh	eIF4E-4G inh
COC(=O)CCCC1=CC2=CC(=O)C(C)(OC(=O)c3cccs3)C(=O)C2=CN1CCc1ccccn1 (stereo unspecified)	73	.	26	.	46*	-1
COc1cc(C(Nc2ccccn2)c2ccc3ccc(C)nc3c2O)cc(OC)c1O (stereo unspecified)	9	1	24	30*	-4	1
COc1ccc(C(=O)NC(=S)Nc2cccc(NC(=O)c3ccco3)c2)cc1[N+](=O)[O-]	8	0	42*	-12	66	-5
CCS(=O)(=O)c1nc(S(=O)(=O)c2ccc(C)cc2)c(N2CCN(C)CC2)s1	-9	.	5	-2	15	.
CCCNS(=O)(=O)c1ccc(OCC(=O)N2CCCC2)cc1	3	1	4	0	-6	0
O=C(/C=C/c1ccco1)NC(=S)Nc1ccc(Cl)cn1	71	0	-30	8	37*	3
CCOC(=O)/C(=C\c1cccc(O)c1)c1nc2sc(C)c(C)c2c(=O)[nH]1	-4	0	6	29*	-11	3
Nc1nnn(CC(=O)N/N=C/c2cn[nH]c2-c2ccccc2)n1	-2	0	8	4	-4	-1
CN1C(=O)c2cccc(NCCCN3C(=O)c4ccccc4C3=O)c2C1=O	66*	0	-4	-2	94*	-30
C[C@H]1CN([C@@H](C)CO)C(=O)c2cccc(NS(=O)(=O)c3ccc(F)cc3)c2O[C@H]1CN(C)S(=O)(=O)c1cn(C)cn1	.	.	-6	.	.	.
c1ccc(C2Nc3cccc4cccc(c34)N2)cc1	86*	.	13	24	62*	.
COc1ccc(NC(=O)CSc2nnc(-c3ccco3)c(-c3ccco3)n2)cc1OC	64*	.	-2	31*	28	.
COc1cc(C(=O)O)ccc1OC(C)=O	-11	1	-8	-4	1	0
CC1=CC(C)(C)N(C(=O)CCl)c2ccccc21	0	-1	6	-12	-8	1
O=C(NNS(=O)(=O)c1ccc([N+](=O)[O-])cc1)c1ccccc1	.	.	-6	.	.	.
CCOC(=O)C1=C(C)NC(SC)=C(C#N)C1CC(C)C (stereo unspecified)	-2	-1	13	1	4	44*
C[C@H](NS(=O)(=O)c1ccc2c(c1)OCCCO2)C(=O)N1CCN(c2ccc(F)cc2)CC1	.	.	41*	.	.	.
CCc1nc(N)c(C#N)c(-c2ccccc2OC)c1C	3	0	1	4	3	15
COc1ccc2oc(=O)cc(CN3CCN(Cc4ccc(OC)c(OC)c4OC)CC3)c2c1	4	.	6	0	-1	.
CN(Cc1ccn[nH]1)C(=O)C1CCC(=O)N(Cc2cccc(C(F)(F)F)c2)C1 (stereo unspecified)	-11	.	4	-15	2	.
Oc1c(Br)cc(Br)c(/C=N/n2c(-c3ccccc3)n[nH]c2=S)c1Br	44*	.	14	7	66*	.
CCC(C)(C(=O)NC1CCCCC1)N(C(=O)c1cnccn1)c1c(C)n(C)n(-c2ccccc2)c1=O (stereo unspecified)	-1	2	3	3	-2	-1
O=C1NC(=S)S/C1=C/c1ccc(OC(=O)c2ccco2)cc1	7	.	-20	-10	11	.
Nc1ccccc1Sc1ccc(C(=O)c2ccccc2C(=O)O)cc1[N+](=O)[O-]	19	1	33	30*	34	6
O=C(Nc1c(-c2ccccc2)nc2ccc(Cl)cn12)c1cccs1	51*	1	-11	4	+	4
SMILES	eIF4H inh	PERK inhibitor	PABP1 MLLE inh	PfM18AAP inh	PABP polyA inh	eIF4E-4G inh
O=S1(=O)CC(O)C(Nc2ccccc2)C1 (stereo unspecified)	+	0	7	-2	67	1
CCOc1cc(C(=S)N2CCOCC2)ccc1OC	-6	1	56*	4	-6	7
Cc1nn(CC(=O)NCc2cccc3ccccc23)c(=O)c2ccccc12	2	1	6	-6	-3	-1
NC(=S)NN=Cc1nccc2ccccc12	.	.	7	.	.	.
O=C(COC(=O)/C=C/c1ccco1)Nc1ncc(C(F)(F)F)cc1Cl	88*	0	1	9	+	12
CCc1ccc(OC2=NS(=O)(=O)c3ccccc32)cc1	-2	-1	11	1	-4	5
CCn1c2ccccc2c2cc(/C=N/n3cnnc3)ccc21	-10	0	12	-4	2	16
COc1ccc2[nH]c(=O)c(CN(C3CCCCC3)C(c3nnnn3Cc3ccco3)C(C)C)cc2c1 (stereo unspecified)	63*	0	-24	9	64*	5
CCOC(=O)N1CCN(C(=O)c2cc3c(s2)-c2ccc(Cl)cc2S(=O)(=O)C3)CC1	1	1	2	4	14	-6
COC(=O)c1ccc(NN=Nc2ccc(C)cc2)cc1	-8	0	10	-2	2	-14
Cc1cc(=O)n2[nH]c(-c3ccsc3-n3c(C)ccc3C)cc2n1	75*	1	-54	23	81*	7
CCn1c(C)nc2cc(C(=O)N/N=C(\C)c3ccc(OC)cc3O)ccc21	8	1	-8	-4	-4	-1
CC(C)N(C)c1ncnc2c1ncn2[C@H]1CN(Cc2ccc(-c3ccccc3)cc2)C[C@@H](CO)O1	.	.	-16	.	.	.
O=C(O)CCNc1ccc(NCCC(=O)O)c2c1C(=O)c1ccccc1C2=O	?	.	97	13	?	.
CNc1nc2[nH]c(=O)c3c(c2s1)OC(N)=C(C#N)C3c1ccccc1 (stereo unspecified)	?	1	-36	5	-2	-7
O=S1(=O)CC(O)C(Nc2ccc(Cl)cc2)C1 (stereo unspecified)	-3	1	7	0	-2	4
Cc1cccc(C)c1NC(=O)CNc1ncnc2sc(C)c(C)c12	-4	0	-2	-1	-2	6
Cc1ccc(Nc2nc3ccccc3nc2-n2nc(C)cc2C)cc1	0	0	-1	1	-15	52*
O=C(CNC(=O)Cc1ccccc1)NCC(=O)OCc1ccc(C(=O)c2ccccc2)cc1	5	2	3	9	-6	4
COc1ccc(N=C2SC(CC(=O)Nc3ccccc3)C(=O)N2CCN2CCOCC2)cc1 (stereo unspecified)	+	0	-4	5	72*	-7
C/C(=N\NC(=S)Nc1cccc(C)c1)c1cc2ccccc2o1	7	0	43*	-11	4	-1
COc1ccc(/C=N/OCC(=O)N(Cc2ccc(OC)cc2)c2ccccc2C(=O)O)cc1	-10	1	10	9	?	6
CNC(=S)N/N=C/c1ccc(-c2cccc(C(=O)O)c2)o1	-6	0	8	23	7	-17
CCOC(=O)C1=C(O)/C(=C/c2ccccn2)SC1=Nc1ccc(Cl)cc1	+	0	-4	-7	110	7
COc1ccc(OC)c(Nc2ncnc3sc(-c4ccccc4)cc23)c1	8	1	-4	-1	-8	38*
COc1ccccc1-n1c(SC)nc2c(sc(=S)n2-c2ccccc2)c1=O	-8	.	18	3	4	.

High-throughput results as filed in PubChem.
